Screening data from PubChem BioAssay.
Gal4-VP16 FLuc = counter-screen for ROR gamma inhibitors: Gal4-VP16 reporter. 3.5% of 310,000 active. Drosophila S2 Gal4-VP16 UAS-luciferase, luminescence, 20 h. AID 2546. Potency, µM (titrated, usually from 53.6 µM), without a hit: top-dose activity, negative = inhibition, hits mostly inhibitors;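 further: Gal4-VP16 expression switched on by copper sulfate through the metallothionein promoter; potency means the concentration at half of the fitted maximal effect; nearly all actives have a fitted effect of over 50% in size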
TDP1 cell CPT = growth inhibition of DT40 Tdp1-/-;hTDP1 cells with camptothecin (screen for TDP1 inhibitors); chicken DT40 Tdp1-/-;hTDP1 cells + 20 nM CPT, ATP luminescence, 48 h; Potency, µM (top dose mostly 46.2 µM), inactives show at the highest dose activity change, negative = growth inhibition, most hits filed as inhibitors; 12% of 420,000 active; further: potency means the concentration at half of the fitted maximal effect; nearly all actives have a fitted effect of over 55% in size
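Chicken DT40 Tdp1-/- cells stably complemented with human TDP1 were seeded at 400 cells/well in medium containing 20 nM camptothecin, exposed to pin-transferred compounds, and grown at 37 °C for at least 48 hr. Viability was read as ATP luminescence.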
ELG1 DNA repair = inhibitors of ELG1-dependent DNA repair in HEK293T cells; HEK293T ELG1-luciferase reporter, luminescence, 16 h; DNA damage induced by 5-fluorouridine; Potency, µM (top dose mostly 46.1 µM), for inactives: top-dose activity change, negative = inhibition, hits mostly inhibitors; 2.3% of 330,000 active; further: potency means the concentration at half of the fitted maximal effect; nearly all actives have a fitted effect of over 55% in size
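Quantitative HTS, concentration-response format. 2,000 cells/well co-treated with 5-fluorouridine and compound, 16 hr in 5% CO2 at 37 °C; ONE-Glo luminescence read after 30 min.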
IL-1B inflam inh = blocks inflammasome-driven IL-1 beta release; 4.7% of 360,000 active; THP-1 LPS/ATP IL-1B secretion, AlphaLISA, 16 h; hits give low values; activity change, % at 57.5 µM; in the data active means activity change below about -50%; inconclusive means mostly about -30% to -49%
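Secreted IL-1B measured by AlphaLISA bead assay after 16 h compound exposure of THP-1 cells; compounds (final up to 57.5 uM) added 1 h before LPS (250 ng/mL) and ATP (1.25 mM) stimulation; lower signal means less secretion.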
RORg inh = ROR gamma (mouse) transcription inhibition; 5.4% of 310,000 active; Potency, µM (series often up to 53.6 µM), inactives show at the highest dose activity change, negative = inhibition, usual class: inhibitors; Drosophila S2 Gal4-RORgamma UAS-luciferase reporter, 20 h; further: potency means the concentration at half of the fitted maximal effect; nearly all actives have a fitted effect of over 60% in size
Target sequence (P51450 whole entry, looked up, the tested form may be a part): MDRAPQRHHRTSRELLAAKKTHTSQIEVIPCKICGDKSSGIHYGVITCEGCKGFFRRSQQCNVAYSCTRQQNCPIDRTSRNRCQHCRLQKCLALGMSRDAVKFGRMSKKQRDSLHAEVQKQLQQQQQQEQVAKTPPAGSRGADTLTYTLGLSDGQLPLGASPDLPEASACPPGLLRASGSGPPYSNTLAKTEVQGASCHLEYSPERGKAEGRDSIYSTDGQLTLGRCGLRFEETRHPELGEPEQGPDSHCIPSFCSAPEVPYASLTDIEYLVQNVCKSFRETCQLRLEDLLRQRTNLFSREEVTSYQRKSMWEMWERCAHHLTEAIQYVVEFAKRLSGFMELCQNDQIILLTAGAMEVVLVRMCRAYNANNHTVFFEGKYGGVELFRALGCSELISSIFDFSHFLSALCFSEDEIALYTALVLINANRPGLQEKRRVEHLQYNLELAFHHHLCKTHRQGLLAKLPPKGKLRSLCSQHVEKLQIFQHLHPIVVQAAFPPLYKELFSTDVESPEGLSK
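ROR gamma transcriptional activity was tracked as Gal4-UAS luciferase output in stably transfected Drosophila Schneider cells, with compound added 1 hr before 700 uM copper sulfate induction and a 20 hr ambient-temperature incubation.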
DT40 TDP1 no CPT = qHTS for Inhibitors of human tyrosyl-DNA phosphodiesterase 1 (TDP1): qHTS in cells in absence of CPT; DT40 Tdp1-/- hTDP1 cells, no CPT, ATP luminescence, 48 h; Potency, µM (highest dose often 46.2 µM), for inactives: at the highest dose activity change, negative = growth inhibition, usual class: inhibitors; 15% of 420,000 active; AID 686978, 2013; further: potency means the concentration at half of the fitted maximal effect; nearly all actives have a fitted effect of over 55% in size
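DT40 Tdp1-/-;hTDP1 cells, no CPT (DMSO vehicle only), 400 cells/well; compounds pin-transferred; ≥48 hr, 37 °C; CellTiter-Glo 30 min RT dark, luminescence read.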
Starred values were filed as active, the others as inactive; ? = inconclusive; · = no result shown; [ ] = remark or other dose. A selection: hits, their analogues and other compounds. The true share with any hit is near 21%. Unless noted, the call rests on the fitted dose curve; in most records, active means well fitted curve in the direction sought with a large enough effect; inconclusive means small, poorly fitted or top-dose-only effect, or another doubt; inactive means no such curve, though single readings can be large; an effect the other way counts as inactive or inconclusive. On the % scale 0 is the no-effect control and ±100 the full control effect.

SMILES	Gal4-VP16 FLuc	TDP1 cell CPT	ELG1 DNA repair	IL-1B inflam inh	RORg inh	DT40 TDP1 no CPT
O=C(OCCCCN1C(=O)c2ccccc2C1=O)c1n[nH]c2ccccc12	31.6µM*	?	-17.1%	12.3	-110.4%	?
CN1CC(O)(C(O)C(O)C(O)CO)SC1=S (stereo not drawn)	·	4.1%	·	11.5	·	4.5%
Cc1ccc(C)c(N2CCN(C(=O)Cc3ccc(-n4c(=O)[nH]c5ccsc5c4=O)cc3)CC2)c1	-24.8%	?	?	?	18.2%[10 µM]	?
CCCCCCCC1=Cc2ccccc2C(CC(C)=O)N1C(=O)OC (stereo not drawn)	-2.8%[10 µM]	·	·	·	15.2%[10 µM]	·
O=C(Cc1ccccc1)N1CCCC(c2nc(-c3ccc(S(=O)(=O)N4CCCC4)cc3)no2)C1 (stereo not drawn)	-3.7%	?	?	-71.5*	10.5%	?
C=CC[C@H](CC(=O)N[C@H](CO)Cc1ccccc1)C(=O)N[C@@H](COC(=O)[C@@H](CC=C)CC(=O)OC(C)(C)C)Cc1c[nH]c2ccccc12	·	?	?	-13.4	·	?
CN(C)c1cccc(C(=O)Nc2nc3ccccc3[nH]2)c1	11.2µM*	?	?	?	5.01µM*	11.6µM*
COc1cccc(NC(=O)CSC2=Nc3ccccc3C3=NC(CC(=O)NCCc4ccccc4)C(=O)N23)c1 (stereo not drawn)	·	-18.1%	·	·	·	-7.8%
COc1ccccc1NC(=O)CN1C(=O)COc2ccc(S(=O)(=O)N3CCCCCC3)cc21	1.3%	?	-8.0%	-7.7	-34.5%	-11.3%
CCC(=O)N(Cc1cc(=O)[nH]c2ccccc12)c1ccccc1OC	-0.3%	?	0.6%	47.8	25.5%	-6.1%
Cc1noc(C)c1COc1cccc(C(=O)NCCc2c[nH]c3ccccc23)c1	-12.0%	13µM*	?	5.8	14.8%	20.6µM*
COc1cc2c(cc1OC)C(=O)N1[C@H]3c4cc(Cl)ccc4OC[C@@H]3[C@H](c3ccccc3)[C@]1(C)C(=O)N2	·	20.6µM*	?	-50.1*	·	18.4µM*
O=C(OCC1OC2C(Oc3nc(=O)ccn32)C1O)c1ccccc1 (stereo not drawn)	-6.0%	-2.5%	13.6%	0.0	4.4%	-11.4%
CCOC(=O)C1=CCN(S(=O)(=O)c2ccccc2Cl)C1c1ccc(Cl)c(Cl)c1 (stereo not drawn)	·	?	·	-24.2	·	?
O=C(c1ccc(Cn2c(=O)[nH]c3ccccc3c2=O)cc1)N1CCN(c2ccc(F)cc2)CC1	-14.3%	?	18.4µM*	-19.8	?	?
CC(C)C/C=C1\CCc2c([nH]c3ccccc23)C1=O	?	32.5%	?	-19.9	8.5%	-18.0%
O=C1/C(=C/c2ccccn2)SC(=S)N1Nc1ncc(C(F)(F)F)cc1Cl	·	8.2µM*	·	-7.5	·	?
COc1ccc(C(=O)NNC(=O)OC(C)(C)C)cc1	11.8%	4.9%	5.0%	-12.7	6.9%	33.4%
O=C(COC(=O)c1cc([N+](=O)[O-])ccc1N1CCOCC1)Nc1cc(F)ccc1F	·	-25.5%	23.1µM*	-17.8	·	-24.1%
CCOc1ccccc1NC(=O)CN1C(=O)COc2ccc(S(=O)(=O)N3CCCCC3)cc21	·	20.6µM*	·	·	·	23.1µM*
CC(=O)CCSc1ncnc2sc(-c3ccccc3)cc12	6.3%	?	1.5%	-90.9*	-4.3%	?
CC(=O)Nc1ccc(-c2cc(C(=O)O)c3ccc(C)cc3n2)cc1	-5.5%	2.0%	?	6.7	-27.0%	-5.3%
